Inconclusive results are not listed. Calls of active or inactive are those of the source. Unless noted, the call rests on the fitted dose curve; in most records, active means well fitted curve in either direction with a large enough effect (not every such curve was filed as active); inconclusive means small, poorly fitted or top-dose-only effect, or another doubt; inactive means flat fitted curve, though single readings scatter.
Columns and labels:
[1] = target: Lysosomal acid glucosylceramidase (Homo sapiens) (UniProt P04062); test: Glucocerebrosidase-p2 (AID 348; in the data active means potency below about 10 µM; further: potency means the concentration at half of the fitted maximal effect); details: purified GBA, blue fluorogenic substrate, 40 min
Lysosomal acid glucosylceramidase (Homo sapiens), sequence (P04062 whole entry, looked up): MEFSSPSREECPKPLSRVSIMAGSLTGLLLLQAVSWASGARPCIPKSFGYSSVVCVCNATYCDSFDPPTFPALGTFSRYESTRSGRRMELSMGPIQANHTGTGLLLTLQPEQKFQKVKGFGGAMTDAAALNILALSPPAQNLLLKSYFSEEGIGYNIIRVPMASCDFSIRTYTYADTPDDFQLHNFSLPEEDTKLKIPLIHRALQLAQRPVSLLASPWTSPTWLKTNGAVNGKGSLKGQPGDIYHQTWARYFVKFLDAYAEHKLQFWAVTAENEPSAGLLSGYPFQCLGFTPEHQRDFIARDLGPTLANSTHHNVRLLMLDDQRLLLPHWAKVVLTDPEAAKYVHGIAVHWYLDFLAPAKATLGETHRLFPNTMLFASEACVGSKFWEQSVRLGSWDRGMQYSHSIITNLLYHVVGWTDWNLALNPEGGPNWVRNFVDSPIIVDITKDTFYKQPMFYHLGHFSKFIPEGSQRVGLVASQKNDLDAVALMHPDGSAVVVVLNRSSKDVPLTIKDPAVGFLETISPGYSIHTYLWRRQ
Procedure, shortened: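 Normal human glucocerebrosidase (0.2 nM) with blue fluorogenic substrate (80 uM final) in citrate/phosphate pH 5.9 with 10mM sodium taurocholate, 0.01% tween-20; 40 min RT, NaOH/glycine stop; fluorescence Ex 365/Em 440; AC50 from a titration from 0.6 nM upwards.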

[2] = AP1 Signaling Pathway (AID 357); details: ME-180 AP-1-bla reporter, EGF-induced, beta-lactamase ratio, 5 h; at 7.69 µM (top of the series) unless noted; further: on the % scale 0 is the no-effect control and ±100 the full control effect
Procedure, shortened: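 AP-1-bla ME-180 cells with beta-lactamase reporter under AP-1 response element, stimulated with EC50 EGF; compounds titrated, 5 hours at 37 degrees Celsius. CCF4 read at 460/530 nm ratio; positive and negative modulators judged by AC50.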

[3] = NFAT Signaling Pathway (AID 444); details: Jurkat NFAT-bla M1, carbachol, beta-lactamase ratio, 5 h; at 7.69 µM (top of the series) unless noted;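 further: carbachol stimulus at about its EC50 of 1 µM final; on the % scale 0 is the no-effect control and ±100 the full control effect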
Procedure, shortened: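 Jurkat cells carrying an NFAT-driven β-lactamase reporter and co-transfected muscarinic M1 receptor were treated with compound plus carbachol (1 uM final, an EC50 level) for 5 h at 37 °C. CCF4 loading followed for 1 h at RT; 460/530 nm ratio gave %activity.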

[4] = Stat Signaling Pathway (AID 446); details: ME-180 (cervical carcinoma) SIE beta-lactamase reporter, IL-6 stimulated, 5 h; at 7.69 µM (top of the series) unless noted;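 further: ME-180 cervical cancer cells given 40 pM IL-6 alongside compound; SIE-controlled beta-lactamase reporter measured as 460/530 nm FRET emission ratio; on the % scale 0 is the no-effect control and ±100 the full control effect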
Procedure, shortened: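 Emission at 460 and 530 nm (excitation 405 nm) reports SIE-controlled beta-lactamase in ME-180 cells. Cells received compound with 40 pM IL-6 for 5 hrs at 37 C; data scaled between 300 pM IL-6 and 125 nM JAK-inhibitor controls.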

[5] = target: Glucocorticoid receptor (Homo sapiens) (UniProt P04150); test: GR-EFC Redistribution (AID 451; calls by dose curve; further: potency means the concentration at half of the fitted maximal effect); details: CHO-K1 GR-EFC translocation, beta-gal luminescence, 2 h
Glucocorticoid receptor (Homo sapiens), sequence (P04150 whole entry, looked up, the tested form may be a part): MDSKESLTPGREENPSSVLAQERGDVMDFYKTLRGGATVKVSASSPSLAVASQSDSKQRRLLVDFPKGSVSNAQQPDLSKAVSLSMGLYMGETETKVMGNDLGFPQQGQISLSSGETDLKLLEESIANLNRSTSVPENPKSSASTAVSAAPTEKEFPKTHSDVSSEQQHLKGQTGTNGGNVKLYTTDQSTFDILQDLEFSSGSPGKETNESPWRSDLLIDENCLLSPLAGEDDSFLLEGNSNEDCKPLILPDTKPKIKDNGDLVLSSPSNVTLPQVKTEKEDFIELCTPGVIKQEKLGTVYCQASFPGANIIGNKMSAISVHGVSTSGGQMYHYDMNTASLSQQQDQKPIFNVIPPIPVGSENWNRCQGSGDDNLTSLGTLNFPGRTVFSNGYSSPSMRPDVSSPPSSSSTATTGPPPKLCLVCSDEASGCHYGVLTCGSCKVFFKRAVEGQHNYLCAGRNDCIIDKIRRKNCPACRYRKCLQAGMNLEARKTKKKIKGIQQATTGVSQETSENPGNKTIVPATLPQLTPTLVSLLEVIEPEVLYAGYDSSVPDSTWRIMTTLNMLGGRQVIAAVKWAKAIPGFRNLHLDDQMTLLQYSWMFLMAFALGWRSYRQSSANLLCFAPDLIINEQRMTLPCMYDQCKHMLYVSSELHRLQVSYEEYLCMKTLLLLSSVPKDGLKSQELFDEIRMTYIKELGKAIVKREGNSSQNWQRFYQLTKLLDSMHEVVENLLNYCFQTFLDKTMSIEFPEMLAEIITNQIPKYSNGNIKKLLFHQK
Procedure, shortened: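 CHO-K1 cells stably expressing nuclear-localized β-gal enzyme acceptor and GR fused C-terminally to the enzyme donor fragment; ligand-driven nuclear translocation restores β-gal by complementation. Compounds titrated up to 46 uM final, 2 h at 37 °C; luminescence read.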

[6] = target: Mitogen-activated protein kinase 10 (Mus musculus) (UniProt Q61831); test: JNK3 AlphaScreen Assay (AID 530); details: JNK3 lysate, c-Jun phosphorylation; series mostly up to 57.1 µM;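 further: kinase came from lysate of stimulated human HepG2 cells; signal reports phosphorylation of biotinylated GST-cJun 1-79 at Ser73 with 10 µM ATP; on the % scale 0 is the no-effect control and ±100 the full control effect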
Procedure, shortened: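 Phosphorylation of biotinylated GST-cJun(1-79) at Ser73 is measured by AlphaScreen proximity luminescence. Enzyme is JNK3 in HepG2 lysates activated with interleukin-1beta and tumor necrosis factor alpha; ATP is 10 uM final.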

[7] = target: 3',5'-cyclic-AMP phosphodiesterase 4B (Homo sapiens) (UniProt Q07343); test: qHTS Assay for Inhibitors of PDE-IV (AID 607; active means well fitted activation curve with a large enough effect in the main read-out, with a control signal flat, not every such curve was filed as active; further: % of control where 0% means no effect); details: HEK293 ACTOne CNG channel cells, membrane potential fluorescence; series mostly up to 22.9 µM
3',5'-cyclic-AMP phosphodiesterase 4B (Homo sapiens), sequence (Q07343 whole entry, looked up): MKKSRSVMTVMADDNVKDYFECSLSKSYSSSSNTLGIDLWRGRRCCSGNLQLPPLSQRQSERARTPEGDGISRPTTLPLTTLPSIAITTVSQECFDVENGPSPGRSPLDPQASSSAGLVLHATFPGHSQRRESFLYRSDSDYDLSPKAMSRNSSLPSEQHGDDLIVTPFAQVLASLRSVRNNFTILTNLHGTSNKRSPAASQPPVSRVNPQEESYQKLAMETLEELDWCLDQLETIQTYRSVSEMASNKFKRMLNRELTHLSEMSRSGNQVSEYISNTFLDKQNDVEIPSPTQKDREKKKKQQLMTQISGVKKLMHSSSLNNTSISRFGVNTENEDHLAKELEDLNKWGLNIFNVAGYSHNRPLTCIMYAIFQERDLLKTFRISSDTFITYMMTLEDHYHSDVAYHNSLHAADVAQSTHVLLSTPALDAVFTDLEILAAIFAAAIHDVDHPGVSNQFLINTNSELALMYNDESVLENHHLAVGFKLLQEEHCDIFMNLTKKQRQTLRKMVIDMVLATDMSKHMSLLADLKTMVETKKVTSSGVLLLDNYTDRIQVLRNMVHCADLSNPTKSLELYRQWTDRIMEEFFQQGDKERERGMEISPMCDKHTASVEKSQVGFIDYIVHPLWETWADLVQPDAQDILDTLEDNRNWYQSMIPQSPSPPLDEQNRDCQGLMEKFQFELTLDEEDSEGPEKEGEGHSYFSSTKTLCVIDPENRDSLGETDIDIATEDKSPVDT
Procedure, shortened: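 The readout is membrane depolarisation from a cAMP-sensing CNG channel, detected with a potential dye at ex 535/em 590. Cells were HEK293-derived (endogenous PDE-IV) at 1000 cells/well, titrated up to 22.9 uM final.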

[8] = target: Cytochrome P450 3A4 (Homo sapiens) (UniProt P08684); test: qHTS Assay for Activators of Cytochrome P450 3A4 (AID 885; active means well fitted curve in the direction sought with a large enough effect; an effect the other way counts as inactive or inconclusive; further: nearly all actives have a fitted effect of over 65% in size); details: recombinant CYP3A4, Luciferin-PPXE luminescence, 60 min; series mostly up to 57.1 µM
Cytochrome P450 3A4 (Homo sapiens), sequence (P08684 whole entry, looked up): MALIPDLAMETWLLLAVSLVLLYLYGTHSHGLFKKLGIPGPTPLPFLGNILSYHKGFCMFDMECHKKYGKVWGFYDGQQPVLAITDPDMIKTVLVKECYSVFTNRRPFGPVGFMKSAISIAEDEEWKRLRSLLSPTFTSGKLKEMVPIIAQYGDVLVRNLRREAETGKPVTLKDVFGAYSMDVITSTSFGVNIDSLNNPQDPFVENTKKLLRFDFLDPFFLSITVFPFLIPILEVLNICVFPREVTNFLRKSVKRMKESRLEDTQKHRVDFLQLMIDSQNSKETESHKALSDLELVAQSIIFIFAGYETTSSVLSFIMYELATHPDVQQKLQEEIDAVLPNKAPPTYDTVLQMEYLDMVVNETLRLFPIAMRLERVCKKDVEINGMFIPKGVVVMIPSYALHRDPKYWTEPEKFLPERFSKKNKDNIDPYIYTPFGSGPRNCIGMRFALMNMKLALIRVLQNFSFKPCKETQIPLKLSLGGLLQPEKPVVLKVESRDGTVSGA
Procedure, shortened: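 Activators are scored by enhanced luminescence from CYP3A4 conversion of luciferin-PPXE (25uM, equal to KM) to luciferin, after 60 min at RT with an NADPH-regenerating system.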

[9] = qHTS Assay for Lipid Storage Modulators (AID 1519; calls by dose curve); details: Drosophila S3 cells, BODIPY lipid droplet/cell ratio, laser cytometry, cells loaded with oleic acid; for activity change, negative = inhibition: at 57.5 µM (top of the series)
Procedure, shortened: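 Cells seeded at 5,000 per well were treated with compounds over a concentration series and loaded with oleic acid (400 uM, as added). Lipid droplet fluorescence (488 nm excitation, 500-530 nm channel) was read by laser-scanning cytometry and normalized to 20 uM Triacsin C.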

[10] = Primary qHTS for small molecule stabilizers of the endoplasmic reticulum resident proteome: Secreted ER Calcium Modulated Protein (SERCaMP) assay (AID 1508630; active means well fitted curve in the direction sought with a large enough effect; an effect the other way counts as inactive or inconclusive; further: on the % scale 0 is the no-effect control and ±100 the full control effect); details: SH-SY5Y GLuc-SERCaMP (Gaussia luciferase released on ER calcium loss) secretion, thapsigargin, luminescence; series mostly up to 38.4 µM
Procedure, shortened: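 The SH-SY5Y reporter protocol was run at 3 concentrations up to 38.3 uM (primary) or 11 concentrations (follow-up): 16 h compound, 100 nM thapsigargin for 4 h, then extracellular luciferase luminescence.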

[11] = measured here: cell count channel max response
[12] = measured here: lipid channel max response

| SMILES | Potency [1] | activity change, negative = inhibition [2] | activity change, negative = inhibition [3] | activity, negative = inhibition [4] | Potency [5] | Potency [6] | Potency [7] | Potency [8] | activity change, negative = inhibition [9] | max response [9, 11] [%] | max response [9, 12] [%] | outcome [10] |
| --- | --- | --- | --- | --- | --- | --- | --- | --- | --- | --- | --- | --- |
| COCC(=O)N1CCC2(CCCN(c3ccccc3)C2)CC1 | > 11.4 µM (inactive) | 4.54% (inactive) | -7.94% (inactive) | -0.962% (inactive) | > 46 µM (inactive) | inactive | inactive | inactive | 0.354% (inactive) | 4.96 | 6.05 | inactive |
| CC(C)NC(=O)N1CC2(CCN(C(=O)c3cc(C(F)(F)F)cc(C(F)(F)F)c3)CC2)C1 | > 11.4 µM (inactive) | -16.3% (inactive) | 6.43% (inactive) | -11.9% (inactive) | > 46 µM (inactive) | inactive | inactive | – | 0.828% (inactive) | 11 | 13.7 | inactive |
| COCC(=O)N1CCC[C@@]2(CCN(c3ccccc3)C2)C1 | > 11.4 µM (inactive) | -8.85% (inactive) | -13.7% (inactive) | 8.14% (inactive) | > 46 µM (inactive) | inactive | inactive | – | -2.7% (inactive) | 17.9 | 18 | inactive |
| COc1ccccc1CN1CC[C@@]2(CCCN(C(=O)c3ccncc3)C2)C1 | > 11.4 µM (inactive) | -11.5% (inactive) | 3.54% (inactive) | 0.423% (inactive) | – | inactive | inactive | – | 3.67% (inactive) | 8.53 | 14.1 | inactive |
| Cn1cccc1C(=O)N1CCC2(CC1)CN(C(=O)Nc1cccc(C#N)c1)C2 | > 11.4 µM (inactive) | -22.3% (inactive) | -2.19% (inactive) | -3.02% (inactive) | > 46 µM (inactive) | inactive | inactive | – | 4.61% (inactive) | 11.3 | 18.4 | inactive |
| COCC(=O)N1CCC2(CC1)CN(c1cccc(-c3ccccc3)c1)C2 | > 11.4 µM (inactive) | -29.8% (inactive) | 19.3% (inactive) | – | > 46 µM (inactive) | inactive | inactive | – | 3.02% (inactive) | -3.81 | 0.928 | inactive |
| COc1ccccc1CN1CCC2(CC1)CCN(C(=O)c1ccncc1)CC2 | > 11.4 µM (inactive) | -13% (inactive) | – | 5.76% (inactive) | > 46 µM (inactive) | inactive | inactive | – | -0.0628% (inactive) | -18.4 | -17.2 | inactive |
| O=C(c1csnn1)N1CCC2(CCCN(c3ccncc3)C2)CC1 | > 11.4 µM (inactive) | -17.6% (inactive) | – | -10.5% (inactive) | > 46 µM (inactive) | inactive | inactive | – | -0.384% (inactive) | 0.465 | -0.685 | inactive |
